Experimental data reported in publication PMC7862700, “An all-to-all approach to the identification of sequence-specific readers for epigenetic DNA modifications on cytosine”.

What was measured:
Assay in all cases: DAPPL (digital affinity profiling via proximity ligation, sequencing); 10 mM Tris-HCl pH 7.5, 50 mM NaCl, 1 mM DTT, 4% glycerol, room temperature, 30 min; GST-TFs on glutathione beads, 16-mer random dsDNA library, 0.1% formaldehyde crosslink after washing; high values mean tight binding
[1] = target: T1, FEV (Homo sapiens, UniProt Q99581 1-238); conditions: protein: recombinant; tags: N-terminal GST; dsDNA, one strand shown
T1 sequence: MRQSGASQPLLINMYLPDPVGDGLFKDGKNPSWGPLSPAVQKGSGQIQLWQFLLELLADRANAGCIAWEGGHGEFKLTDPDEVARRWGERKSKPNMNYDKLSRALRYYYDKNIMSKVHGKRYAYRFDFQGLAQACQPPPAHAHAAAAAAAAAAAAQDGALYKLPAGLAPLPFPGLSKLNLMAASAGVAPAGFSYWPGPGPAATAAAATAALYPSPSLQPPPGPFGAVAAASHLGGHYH
Outline: (§1)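 Pools were built from human transcription factors expressed in yeast as GST fusions, captured on glutathione beads and DNA-barcoded, along with a tag-only sample. Incubation with 200 nmole of a 16-mer random double-stranded DNA library lasted 30 min at room temperature in Tris/NaCl/DTT/glycerol buffer, and was followed by washing, 0.1% formaldehyde crosslinking, proximity ligation, PCR amplification and Illumina NextSeq500 sequencing. Binding signal is the quotient of each hexamer's read frequency for a factor and its frequency for the tag-only sample.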

[2] = target: ETV5 (Homo sapiens, UniProt P41161 1-510); conditions: protein: recombinant; tags: N-terminal GST; dsDNA, one strand shown
ETV5, sequence (P41161 whole entry): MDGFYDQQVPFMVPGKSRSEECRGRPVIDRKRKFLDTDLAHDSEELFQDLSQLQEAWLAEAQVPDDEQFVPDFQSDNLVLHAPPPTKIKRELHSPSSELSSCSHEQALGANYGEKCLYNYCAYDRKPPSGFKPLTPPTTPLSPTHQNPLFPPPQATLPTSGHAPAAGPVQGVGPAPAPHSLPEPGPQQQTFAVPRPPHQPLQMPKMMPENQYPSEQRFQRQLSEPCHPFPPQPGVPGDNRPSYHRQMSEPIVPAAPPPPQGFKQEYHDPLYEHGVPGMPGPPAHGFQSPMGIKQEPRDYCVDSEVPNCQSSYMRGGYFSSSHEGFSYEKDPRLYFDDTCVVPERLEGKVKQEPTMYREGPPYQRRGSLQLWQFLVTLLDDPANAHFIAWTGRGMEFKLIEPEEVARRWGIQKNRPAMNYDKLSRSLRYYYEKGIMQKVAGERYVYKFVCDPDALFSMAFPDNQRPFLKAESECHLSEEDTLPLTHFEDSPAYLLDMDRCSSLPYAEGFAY
Outline: as §1

[3] = target: HSF1 (Homo sapiens, UniProt Q00613 1-529); conditions: protein: recombinant; tags: N-terminal GST; chain copies: 3; dsDNA, one strand shown
HSF1, sequence (Q00613 whole entry): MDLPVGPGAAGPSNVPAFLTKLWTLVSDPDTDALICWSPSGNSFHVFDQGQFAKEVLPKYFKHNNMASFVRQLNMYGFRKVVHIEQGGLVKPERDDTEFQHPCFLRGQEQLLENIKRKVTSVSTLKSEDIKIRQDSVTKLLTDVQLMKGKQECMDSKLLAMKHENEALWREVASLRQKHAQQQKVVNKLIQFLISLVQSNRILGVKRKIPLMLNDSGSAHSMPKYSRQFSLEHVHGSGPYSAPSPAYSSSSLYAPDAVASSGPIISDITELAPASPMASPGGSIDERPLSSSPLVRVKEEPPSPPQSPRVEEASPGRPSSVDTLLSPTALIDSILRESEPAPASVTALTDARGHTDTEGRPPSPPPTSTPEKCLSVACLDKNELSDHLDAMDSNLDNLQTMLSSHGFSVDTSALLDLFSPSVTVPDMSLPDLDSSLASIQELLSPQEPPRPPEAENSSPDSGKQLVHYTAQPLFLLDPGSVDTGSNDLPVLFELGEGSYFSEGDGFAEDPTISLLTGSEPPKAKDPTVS
Outline: as §1

[4] = target: T2, SPIC (Homo sapiens, UniProt Q8N5J4 1-248); conditions: protein: recombinant; tags: N-terminal GST; dsDNA, one strand shown
T2 sequence: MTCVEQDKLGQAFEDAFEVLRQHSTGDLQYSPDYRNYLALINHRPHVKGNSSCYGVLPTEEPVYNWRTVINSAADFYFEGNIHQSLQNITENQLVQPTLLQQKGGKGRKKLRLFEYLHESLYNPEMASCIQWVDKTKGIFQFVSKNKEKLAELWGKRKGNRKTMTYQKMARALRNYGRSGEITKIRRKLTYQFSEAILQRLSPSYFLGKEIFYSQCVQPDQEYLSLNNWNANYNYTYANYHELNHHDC
Outline: as §1

[5] = target: ELF4 (Homo sapiens, UniProt Q99607 1-663); conditions: protein: recombinant; tags: N-terminal GST; dsDNA, one strand shown
ELF4, sequence (Q99607 whole entry): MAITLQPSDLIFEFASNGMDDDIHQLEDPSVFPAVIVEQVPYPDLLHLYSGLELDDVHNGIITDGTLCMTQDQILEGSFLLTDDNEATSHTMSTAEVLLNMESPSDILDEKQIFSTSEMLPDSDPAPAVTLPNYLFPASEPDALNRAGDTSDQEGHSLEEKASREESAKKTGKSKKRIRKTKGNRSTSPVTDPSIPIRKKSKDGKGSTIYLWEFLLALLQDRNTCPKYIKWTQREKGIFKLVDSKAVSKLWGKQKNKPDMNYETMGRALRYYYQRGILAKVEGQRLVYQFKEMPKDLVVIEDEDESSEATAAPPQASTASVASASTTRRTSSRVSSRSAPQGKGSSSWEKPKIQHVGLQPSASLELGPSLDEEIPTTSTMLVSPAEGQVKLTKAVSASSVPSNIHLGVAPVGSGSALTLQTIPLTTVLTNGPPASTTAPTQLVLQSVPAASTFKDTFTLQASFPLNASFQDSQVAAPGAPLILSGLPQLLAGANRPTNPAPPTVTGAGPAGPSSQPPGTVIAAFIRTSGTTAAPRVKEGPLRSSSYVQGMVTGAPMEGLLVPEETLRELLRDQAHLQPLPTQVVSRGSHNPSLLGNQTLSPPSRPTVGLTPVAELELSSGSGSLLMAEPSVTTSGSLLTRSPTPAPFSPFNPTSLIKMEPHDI
Outline: as §1

[6] = target: T3, ELK4 (Homo sapiens, UniProt P28324-2 1-405); conditions: protein: recombinant; tags: N-terminal GST; dsDNA, one strand shown
T3 sequence: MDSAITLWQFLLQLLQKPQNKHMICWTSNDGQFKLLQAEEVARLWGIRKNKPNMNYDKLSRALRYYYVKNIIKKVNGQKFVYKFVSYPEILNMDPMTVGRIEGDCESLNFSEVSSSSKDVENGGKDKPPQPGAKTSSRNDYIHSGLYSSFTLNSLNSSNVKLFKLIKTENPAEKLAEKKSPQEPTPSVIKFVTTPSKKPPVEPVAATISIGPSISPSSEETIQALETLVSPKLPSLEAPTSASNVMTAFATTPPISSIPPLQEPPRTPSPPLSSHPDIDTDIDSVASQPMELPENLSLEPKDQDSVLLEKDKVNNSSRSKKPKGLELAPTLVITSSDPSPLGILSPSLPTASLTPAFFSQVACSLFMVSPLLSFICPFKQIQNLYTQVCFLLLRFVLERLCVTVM
Outline: as §1

[7] = target: T4, ETV2 (Homo sapiens, UniProt O00321 1-342); conditions: protein: recombinant; tags: N-terminal GST; dsDNA, one strand shown
T4 sequence: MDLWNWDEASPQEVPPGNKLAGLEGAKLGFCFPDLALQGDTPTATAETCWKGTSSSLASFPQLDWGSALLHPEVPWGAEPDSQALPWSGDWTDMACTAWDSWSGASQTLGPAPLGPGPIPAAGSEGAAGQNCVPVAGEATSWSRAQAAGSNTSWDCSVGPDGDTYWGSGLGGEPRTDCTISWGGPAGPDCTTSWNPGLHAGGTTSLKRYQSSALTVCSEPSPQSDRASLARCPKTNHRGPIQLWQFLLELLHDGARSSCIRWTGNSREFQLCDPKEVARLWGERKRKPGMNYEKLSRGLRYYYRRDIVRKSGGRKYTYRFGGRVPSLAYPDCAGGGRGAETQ
Outline: as §1

[8] = target: T5, ELF3 (Homo sapiens, UniProt P78545 1-371); conditions: protein: recombinant; tags: N-terminal GST; dsDNA, one strand shown
T5 sequence: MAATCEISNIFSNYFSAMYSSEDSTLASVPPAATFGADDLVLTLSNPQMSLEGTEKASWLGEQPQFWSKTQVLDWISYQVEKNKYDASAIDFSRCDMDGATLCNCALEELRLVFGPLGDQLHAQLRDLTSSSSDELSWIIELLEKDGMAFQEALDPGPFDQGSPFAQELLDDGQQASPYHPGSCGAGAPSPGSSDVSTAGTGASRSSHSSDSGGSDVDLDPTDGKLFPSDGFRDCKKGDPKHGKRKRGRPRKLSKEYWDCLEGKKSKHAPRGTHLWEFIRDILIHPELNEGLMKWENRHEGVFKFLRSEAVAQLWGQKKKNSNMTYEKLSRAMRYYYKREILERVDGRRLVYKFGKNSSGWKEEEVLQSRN
Outline: as §1

[9] = target: CRX (Homo sapiens, UniProt O43186 1-299); conditions: protein: recombinant; tags: N-terminal GST; dsDNA, one strand shown
CRX, sequence (O43186 whole entry): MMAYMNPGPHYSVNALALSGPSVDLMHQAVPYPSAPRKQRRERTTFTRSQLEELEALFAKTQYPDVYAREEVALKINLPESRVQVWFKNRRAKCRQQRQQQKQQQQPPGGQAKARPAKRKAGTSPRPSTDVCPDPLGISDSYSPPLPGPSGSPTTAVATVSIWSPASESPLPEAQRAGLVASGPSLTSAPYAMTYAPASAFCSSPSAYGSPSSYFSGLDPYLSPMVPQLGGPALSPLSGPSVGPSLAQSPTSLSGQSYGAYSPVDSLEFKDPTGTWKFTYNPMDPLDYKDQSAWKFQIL
Outline: as §1

[10] = target: ETV1 (Homo sapiens, UniProt P50549 1-477); conditions: protein: recombinant; tags: N-terminal GST; dsDNA, one strand shown
ETV1, sequence (P50549 whole entry): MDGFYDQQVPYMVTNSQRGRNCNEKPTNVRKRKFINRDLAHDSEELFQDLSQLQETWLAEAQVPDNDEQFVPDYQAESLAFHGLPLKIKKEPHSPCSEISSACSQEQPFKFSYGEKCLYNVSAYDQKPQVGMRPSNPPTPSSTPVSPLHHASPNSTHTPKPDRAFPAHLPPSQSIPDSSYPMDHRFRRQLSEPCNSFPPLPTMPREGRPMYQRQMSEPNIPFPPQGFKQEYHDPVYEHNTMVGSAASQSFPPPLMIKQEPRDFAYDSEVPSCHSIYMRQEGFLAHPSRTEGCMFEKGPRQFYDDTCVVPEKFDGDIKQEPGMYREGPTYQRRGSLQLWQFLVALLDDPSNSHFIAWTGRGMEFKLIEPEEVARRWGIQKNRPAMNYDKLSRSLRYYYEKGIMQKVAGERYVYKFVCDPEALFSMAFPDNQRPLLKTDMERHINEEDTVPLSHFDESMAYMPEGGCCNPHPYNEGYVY
Outline: as §1

[11] = target: T6, ERF (Homo sapiens, UniProt P50548 1-548); conditions: protein: recombinant; tags: N-terminal GST; dsDNA, one strand shown
T6 sequence: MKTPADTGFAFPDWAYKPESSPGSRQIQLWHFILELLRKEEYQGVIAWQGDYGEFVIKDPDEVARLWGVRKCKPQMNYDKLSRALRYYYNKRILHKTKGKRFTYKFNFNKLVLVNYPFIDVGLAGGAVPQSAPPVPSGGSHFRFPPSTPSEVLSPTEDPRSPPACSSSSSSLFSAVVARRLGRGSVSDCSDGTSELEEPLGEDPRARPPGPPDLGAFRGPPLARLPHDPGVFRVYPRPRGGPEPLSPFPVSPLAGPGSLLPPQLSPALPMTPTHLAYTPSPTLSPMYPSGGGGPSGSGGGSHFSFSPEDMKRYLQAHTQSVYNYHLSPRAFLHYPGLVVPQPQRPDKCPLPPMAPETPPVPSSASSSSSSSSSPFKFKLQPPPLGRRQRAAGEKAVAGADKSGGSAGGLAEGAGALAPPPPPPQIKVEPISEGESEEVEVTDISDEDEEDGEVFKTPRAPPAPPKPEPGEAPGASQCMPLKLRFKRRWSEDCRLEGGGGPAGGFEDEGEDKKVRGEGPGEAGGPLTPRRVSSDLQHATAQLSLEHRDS
Outline: as §1

[12] = target: T7, ETV3L (Homo sapiens, UniProt Q6ZN32 1-361); conditions: protein: recombinant; tags: N-terminal GST; dsDNA, one strand shown
T7 sequence: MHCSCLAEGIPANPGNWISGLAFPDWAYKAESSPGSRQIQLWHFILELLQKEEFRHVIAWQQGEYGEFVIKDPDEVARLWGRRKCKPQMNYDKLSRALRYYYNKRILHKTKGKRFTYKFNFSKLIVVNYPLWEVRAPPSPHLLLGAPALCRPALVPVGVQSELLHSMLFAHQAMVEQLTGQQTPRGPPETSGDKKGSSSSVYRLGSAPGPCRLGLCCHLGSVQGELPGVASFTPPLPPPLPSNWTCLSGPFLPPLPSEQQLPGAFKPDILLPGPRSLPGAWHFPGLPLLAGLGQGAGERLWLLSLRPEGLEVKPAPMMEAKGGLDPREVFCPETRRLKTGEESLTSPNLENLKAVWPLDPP
Outline: as §1

[13] = target: T8, ETS2 (Homo sapiens, UniProt P15036 1-469); conditions: protein: recombinant; tags: N-terminal GST; dsDNA, one strand shown
T8 sequence: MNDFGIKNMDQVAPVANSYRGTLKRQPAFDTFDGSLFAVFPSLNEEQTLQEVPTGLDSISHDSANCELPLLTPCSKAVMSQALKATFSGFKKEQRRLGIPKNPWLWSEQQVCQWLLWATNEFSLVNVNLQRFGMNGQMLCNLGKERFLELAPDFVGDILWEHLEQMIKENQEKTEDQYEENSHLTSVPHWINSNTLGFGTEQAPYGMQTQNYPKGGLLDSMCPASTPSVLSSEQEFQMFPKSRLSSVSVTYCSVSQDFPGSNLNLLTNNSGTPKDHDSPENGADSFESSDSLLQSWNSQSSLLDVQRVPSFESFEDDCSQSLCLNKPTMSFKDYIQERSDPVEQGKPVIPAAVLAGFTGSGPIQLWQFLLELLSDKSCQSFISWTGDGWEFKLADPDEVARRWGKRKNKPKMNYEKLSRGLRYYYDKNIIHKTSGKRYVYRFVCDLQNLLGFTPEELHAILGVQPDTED
Outline: as §1

[14] = target: T9, SPDEF (Homo sapiens, UniProt O95238 1-335); conditions: protein: recombinant; tags: N-terminal GST; dsDNA, one strand shown
T9 sequence: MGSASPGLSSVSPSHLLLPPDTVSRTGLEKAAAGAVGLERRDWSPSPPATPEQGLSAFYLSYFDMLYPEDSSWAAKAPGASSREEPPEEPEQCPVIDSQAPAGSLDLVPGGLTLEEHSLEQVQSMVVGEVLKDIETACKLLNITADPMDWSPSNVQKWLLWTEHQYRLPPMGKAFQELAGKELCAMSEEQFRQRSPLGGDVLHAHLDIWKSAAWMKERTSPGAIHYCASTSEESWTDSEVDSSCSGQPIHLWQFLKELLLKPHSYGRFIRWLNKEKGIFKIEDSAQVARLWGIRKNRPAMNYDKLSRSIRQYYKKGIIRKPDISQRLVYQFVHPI
Outline: as §1

[15] = target: T10, ETV7 (Homo sapiens, UniProt Q9Y603 1-341); conditions: protein: recombinant; tags: N-terminal GST; dsDNA, one strand shown
T10 sequence: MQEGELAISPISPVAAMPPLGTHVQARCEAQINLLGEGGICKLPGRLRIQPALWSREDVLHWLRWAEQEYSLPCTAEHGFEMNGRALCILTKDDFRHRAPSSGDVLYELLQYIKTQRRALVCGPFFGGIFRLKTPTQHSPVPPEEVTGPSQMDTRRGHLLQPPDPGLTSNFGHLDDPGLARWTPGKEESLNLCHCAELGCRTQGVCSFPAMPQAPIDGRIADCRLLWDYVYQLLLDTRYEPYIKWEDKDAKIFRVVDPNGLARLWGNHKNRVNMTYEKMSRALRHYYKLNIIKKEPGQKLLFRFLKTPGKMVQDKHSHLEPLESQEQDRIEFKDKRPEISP
Outline: as §1

[16] = target: T11, ELF5 (Homo sapiens, UniProt Q9UKW6-2 1-255); conditions: protein: recombinant; tags: N-terminal GST; dsDNA, one strand shown
T11 sequence: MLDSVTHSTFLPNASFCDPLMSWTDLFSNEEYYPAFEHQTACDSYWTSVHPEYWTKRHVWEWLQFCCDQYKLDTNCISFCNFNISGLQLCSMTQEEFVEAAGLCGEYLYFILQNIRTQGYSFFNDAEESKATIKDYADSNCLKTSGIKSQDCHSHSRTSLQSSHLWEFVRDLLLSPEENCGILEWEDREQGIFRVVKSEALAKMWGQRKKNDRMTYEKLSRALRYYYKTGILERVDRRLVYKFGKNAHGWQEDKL
Outline: as §1

[17] = target: T12, ETV3 (Homo sapiens, UniProt P41162-2 1-143); conditions: protein: recombinant; tags: N-terminal GST; dsDNA, one strand shown
T12 sequence: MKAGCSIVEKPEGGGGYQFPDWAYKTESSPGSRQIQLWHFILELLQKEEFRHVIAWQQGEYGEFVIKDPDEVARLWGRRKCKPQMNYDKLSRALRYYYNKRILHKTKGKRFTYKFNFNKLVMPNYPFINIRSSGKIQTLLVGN
Outline: as §1

[18] = target: ETV6 (Homo sapiens, UniProt P41212 1-452); conditions: protein: recombinant; tags: N-terminal GST; dsDNA, one strand shown
ETV6, sequence (P41212 whole entry): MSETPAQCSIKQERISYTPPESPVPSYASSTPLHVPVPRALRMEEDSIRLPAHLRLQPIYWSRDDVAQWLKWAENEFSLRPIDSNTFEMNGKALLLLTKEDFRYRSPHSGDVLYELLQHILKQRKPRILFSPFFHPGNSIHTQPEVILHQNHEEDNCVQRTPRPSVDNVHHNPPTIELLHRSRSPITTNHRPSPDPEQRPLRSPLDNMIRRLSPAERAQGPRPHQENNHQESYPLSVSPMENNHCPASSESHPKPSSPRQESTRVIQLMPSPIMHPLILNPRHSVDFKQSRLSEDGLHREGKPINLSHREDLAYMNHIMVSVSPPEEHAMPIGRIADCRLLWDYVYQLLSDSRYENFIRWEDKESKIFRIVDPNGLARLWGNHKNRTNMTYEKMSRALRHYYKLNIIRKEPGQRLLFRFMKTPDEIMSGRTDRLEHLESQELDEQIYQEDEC
Outline: as §1

Sequence	binding signal [1]	binding signal [2]	binding signal [3]	binding signal [4]	binding signal [5]	binding signal [6]	binding signal [7]	binding signal [8]	binding signal [9]	binding signal [10]	binding signal [11]	binding signal [12]	binding signal [13]	binding signal [14]	binding signal [15]	binding signal [16]	binding signal [17]	binding signal [18]
TTGAAT	1.03 fold enrichment (6-mer frequency, TF over GST control)	1.07 fold enrichment (6-mer frequency, TF over GST control)	1.09 fold enrichment (6-mer frequency, TF over GST control)	1.16 fold enrichment (6-mer frequency, TF over GST control)	1.12 fold enrichment (6-mer frequency, TF over GST control)	1.05 fold enrichment (6-mer frequency, TF over GST control)	1.04 fold enrichment (6-mer frequency, TF over GST control)	1.1 fold enrichment (6-mer frequency, TF over GST control)	1.17 fold enrichment (6-mer frequency, TF over GST control)	1.11 fold enrichment (6-mer frequency, TF over GST control)	1.05 fold enrichment (6-mer frequency, TF over GST control)	1.01 fold enrichment (6-mer frequency, TF over GST control)	1.06 fold enrichment (6-mer frequency, TF over GST control)	1.17 fold enrichment (6-mer frequency, TF over GST control)	1.09 fold enrichment (6-mer frequency, TF over GST control)	1.09 fold enrichment (6-mer frequency, TF over GST control)	1.02 fold enrichment (6-mer frequency, TF over GST control)	1.03 fold enrichment (6-mer frequency, TF over GST control)
TAATAC	1.12 fold enrichment (6-mer frequency, TF over GST control)	1.04 fold enrichment (6-mer frequency, TF over GST control)	1.63 fold enrichment (6-mer frequency, TF over GST control)	1.12 fold enrichment (6-mer frequency, TF over GST control)	1.14 fold enrichment (6-mer frequency, TF over GST control)	1.04 fold enrichment (6-mer frequency, TF over GST control)	1.16 fold enrichment (6-mer frequency, TF over GST control)	1.05 fold enrichment (6-mer frequency, TF over GST control)	2.45 fold enrichment (6-mer frequency, TF over GST control)	1.11 fold enrichment (6-mer frequency, TF over GST control)	1.14 fold enrichment (6-mer frequency, TF over GST control)	1.1 fold enrichment (6-mer frequency, TF over GST control)	1.12 fold enrichment (6-mer frequency, TF over GST control)	1.12 fold enrichment (6-mer frequency, TF over GST control)	1.11 fold enrichment (6-mer frequency, TF over GST control)	1.09 fold enrichment (6-mer frequency, TF over GST control)	1.03 fold enrichment (6-mer frequency, TF over GST control)	1.12 fold enrichment (6-mer frequency, TF over GST control)
